Source: PubChem BioAssay (NCI)
About 79,000 compounds went through this panel and 15% of them were active in at least one assay; those are over-represented in the sample as a whole. Rule as the data show it: active = growth inhibition above about 70%; inactive = the rest.

Experiment: NCI Yeast Anticancer Drug Screen. Data for the rad50EPP+ strain (AID 151);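 also: 0% = growth of vehicle-treated control cultures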
Conditions: S. cerevisiae rad50 mutant strain, hits give high values
Procedure: Growth inhibition of yeast strains with defined genetic alterations is measured as a screen for potential anti-cancer activity. Selected strains with alterations in DNA damage repair or cell cycle control were exposed to compounds and growth inhibition was measured relative to vehicle treated controls. The strain used in this assay is rad50EPP+

Measured: growth inhibition

CC(O)C(O)C(O)C(/C=N\Nc1ccccc1)=N/Nc1ccccc1 (stereo not given)
inactive: at 1.2 µM 14% | at 3.7 µM 26% | at 11.0 µM 39% | at 33.0 µM 50% | at 100.0 µM 50%

CN(C)c1nc2sc3c(c2c(=O)o1)CCCC3
inactive: at 1.2 µM 13% | at 3.7 µM 14% | at 11.0 µM 21% | at 33.0 µM 23% | at 100.0 µM 22%

COc1ccc2c(c1)C(=O)c1ccccc1C2
inactive: at 1.2 µM 3% | at 3.7 µM 10% | at 11.0 µM 24% | at 33.0 µM 42% | at 100.0 µM 46%

COc1ccc2sc3cccc(NCCN(C)C)c3c(=O)c2c1
inactive: at 1.2 µM 6% | at 3.7 µM 8% | at 11.0 µM 17% | at 33.0 µM 25% | at 100.0 µM 61%

C=CC(C)(O)CCC1C(=C)C(O)CC2C(C)(C)CCCC12C (stereo not given)
inactive: at 1.2 µM 4% | at 3.7 µM -6% | at 11.0 µM 12% | at 33.0 µM 0% | at 100.0 µM -40%

CC(/C=C/c1ccc(Cl)cc1)=N\NC(=S)NCC(C)C
inactive: at 1.2 µM -3% | at 3.7 µM -5% | at 11.0 µM 10% | at 33.0 µM 12% | at 100.0 µM 28%

Cc1cc(S(=O)(=O)/N=C(/NN)NNc2cccc(C(F)(F)F)n2)c(S)cc1Cl
inactive: at 1.2 µM -8% | at 3.7 µM -24% | at 11.0 µM -28% | at 33.0 µM -52% | at 100.0 µM -50%

N#Cc1c(N)[nH]c2ccc(Sc3ccccc3)cc12
inactive: at 1.2 µM 3% | at 3.7 µM 6% | at 11.0 µM 19% | at 33.0 µM 33% | at 100.0 µM 51%
